# Assay outcomes from PubChem BioAssay.
# Compounds with a hit are over-represented: about 2.4% of the library has one in this group of screens.
# D2 PAM-1: Beta-Arrestin HTS for Positive Allosteric Modulators of the Human D2 Dopamine Receptor: Potentiators. DiscoveRx D2 beta-arrestin cells, luminescence, 90 min; 100% = 57 uM dopamine signal. potentiation, % (no concentration beside the values). 360,000 compounds, 0.23% hits; in the data active means potentiation above about 50%
# Target sequence (P14416 whole entry, looked up): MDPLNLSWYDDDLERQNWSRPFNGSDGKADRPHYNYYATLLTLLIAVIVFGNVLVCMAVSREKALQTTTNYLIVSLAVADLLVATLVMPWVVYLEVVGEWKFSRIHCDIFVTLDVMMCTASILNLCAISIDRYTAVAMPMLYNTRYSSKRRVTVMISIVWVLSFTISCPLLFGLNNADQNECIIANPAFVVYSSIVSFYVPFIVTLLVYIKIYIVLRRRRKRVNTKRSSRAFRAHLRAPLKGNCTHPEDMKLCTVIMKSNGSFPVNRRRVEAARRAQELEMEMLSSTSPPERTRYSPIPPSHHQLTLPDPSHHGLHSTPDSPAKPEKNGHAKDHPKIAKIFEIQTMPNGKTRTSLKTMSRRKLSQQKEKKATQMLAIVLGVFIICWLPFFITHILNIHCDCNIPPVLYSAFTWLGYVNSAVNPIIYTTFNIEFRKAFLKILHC
#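 PathHunter D2 cells, attached overnight at 37 deg C, received compound in DMSO plus dopamine at EC20 (50 nM final) for 90 min at 37 deg C. Beta-arrestin recruitment was read as luminescence after 1 h with detection reagent at ambient temperature.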
# D2 ag-1: Beta-Arrestin HTS for Positive Allosteric Modulators of the Human D2 Dopamine Receptor: Agonists | AID 624465, 2012 | 360,000 compounds, 0.084% hits | activation, % (test concentration not listed) | D(2) dopamine receptor (Homo sapiens), P14416 | DiscoveRx PathHunter D2 beta-arrestin, luminescence, 90 min; 100% = 57 uM dopamine signal; in the data active means activation above about 40%
#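 DiscoveRx PathHunter D2 beta-arrestin cells (2,100/well) attached overnight, then compound-stimulated 90 min at 37 C in HBSS/10 mM HEPES/0.1% Tween-20 buffer; beta-galactosidase complementation read by luminescence after 1 h at ambient temperature. Dopamine 57 uM final (EC100) as control.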
# D2 PAM-2: HTS Assay for Positive Allosteric Modulators of the Human D2 Dopamine Receptor: Primary Screen for Potentiators. D(2) dopamine receptor (Homo sapiens), P14416. HEK293 T-REx D2, calcium flux, EC20 dopamine potentiation. potentiation, % at 10 µM. 340,000 compounds, 0.34% hits;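 active means potentiation over 3 SD above the plate norm, cut at about 30% in these data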
#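 Tetracycline-induced Hek293 Trex D2 cells, force-coupled to calcium, loaded with no-wash calcium dye. Compound added with 180 s kinetic read for agonism, then EC20 dopamine and a further 180 s read for potentiation.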
# D2 ag-2: HTS Assay for Allosteric Agonists of the Human D2 Dopamine Receptor: Primary Screen for Agonists | D(2) dopamine receptor (Homo sapiens), P14416 | HEK293 T-REx D2 cells, calcium flux agonist mode | activation, % at 2 µM | 340,000 compounds, 0.53% hits | AID 485358, 2010;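 active means activation over 3 SD above normal in the single-dose calcium agonist read, cut at about 30% in these data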
#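 Tetracycline-induced HEK293 Trex cells with D2 receptor force-coupled to calcium signaling, plated overnight at 30 C and loaded with no-wash calcium dye. Calcium flux read kinetically for 180 s after compound addition; responses flag agonists.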
# D2 antag: HTS Assay for Allosteric Antagonists of the Human D2 Dopamine Receptor: Primary Screen for Antagonists. 340,000 compounds, 2% hits. HEK293 TREx D2 cells, calcium flux, dopamine EC80. inhibition, % at 10 µM; in the data active means inhibition above about 30%; inactive means below that, where a call was filed
#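 Cells plated overnight at 30 C with tetracycline; no-wash calcium dye, 30–90 min RT; 10 s baseline; compound pinned; 180 s read; EC80 dopamine added; another 180 s read.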
# Numbers stand for hits; 0 = inactive; ? = inconclusive; - = not tested or not shown.
SMILES,D2 PAM-1,D2 ag-1,D2 PAM-2,D2 ag-2,D2 antag
CCSC1=N/C(=C\c2ccc(OC)cc2)C(=O)N1,0,0,0,0,0
Oc1ccc(NCc2ccccc2OCc2ccccc2F)cc1,115.5,0,0,0,0
COc1ccc(-n2nc([N+](=O)[O-])c(=NC3CCN(Cc4ccccc4)CC3)n2O)cc1,0,?,0,0,71
CCCCNC(=O)CCC(=O)Nc1ccc2nc(N3CCN(C)CC3)cc(C)c2c1,0,0,0,0,0
COc1ccc(NC(=O)C/C(C)=N/NC(=O)CCc2ccccc2)c(OC)c1,0,0,0,0,40
Cc1ccc(NC(=O)c2cccs2)cc1NC(=O)c1cccnc1,77,0,-,-,-
COc1ccc(NS(=O)(=O)c2cccc(C(=O)OCC(=O)NC3CC3)c2)cc1,0,0,-,-,-
O=C(CN1C(=O)C2(SCC(=O)N2c2cccc(Cl)c2)c2ccccc21)NCc1ccccc1 (stereo not drawn),-,-,0,0,-
Cc1nc2ncccn2c1-c1csc(NCc2ccco2)n1,0,0,37.9,0,0
COc1ccc(-c2cc(C(F)(F)F)n3nc(C(=O)NCc4ccco4)cc3n2)cc1,0,0,0,0,0
COc1ccc(Cn2c(CNS(=O)(=O)c3ccc(C)c(C)c3)nc3cccnc32)cc1,-,-,0,0,-
COc1ccc(S(=O)(=O)N2CCN(C3CCN(Cc4ccccc4)CC3)CC2)cc1,0,0,0,0,0
Cc1oc(-c2ccc(Cl)cc2)nc1CSCC(=O)NC1CCN(Cc2ccccc2)CC1,0,0,0,0,56.4
O=C(Nc1cccc(C(F)(F)F)c1)c1cc2ncc(Br)cn2n1,0,0,0,0,52.9
O=C(NC(=S)N1CCN(c2ccc([N+](=O)[O-])cc2)CC1)c1ccccc1,0,0,0,0,31.0
CC1CCCCN1Cc1c(C#N)c2ccccc2n1C (stereo not drawn),0,0,0,0,40
CN1CCN(C2=Cc3ccc(Cl)cc3Sc3ccc(F)cc32)CC1,0,0,0,0,103
CCCC[n+]1ccn(-c2nc3ccccc3nc2[N-]S(=O)(=O)c2ccc(C)cc2)c1,0,0,0,0,0
CCC(C)(C)NC(=O)CN(Cc1ccc2c(c1)OCO2)C(=O)CCC(=O)Nc1cc(C)ccn1,0,0,0,0,42.2
COc1cc(CN2CCCCCC2)cc(OC)c1,0,0,0,0,0
CC1CCC(=NNC(=O)Cc2cccn2C)CC1 (stereo not drawn),0,0,0,0,0
CC(=O)C1=C(O)C(=O)N(c2ccc(Br)cn2)C1c1ccccc1[N+](=O)[O-] (stereo not drawn),0,0,0,0,31
O=C(Nc1nc2n(n1)C(c1ccc(Cl)cc1)CC(c1ccc(Cl)cc1)N2)c1ccco1 (stereo not drawn),0,0,0,0,32
O=C(C[n+]1ccccc1)N/N=C/c1cccc(Cl)c1Cl,0,0,0,0,0
CN(C)c1ccc(N=Cc2cccn2C)cc1,0,0,31,0,0
SMILES,D2 PAM-1,D2 ag-1,D2 PAM-2,D2 ag-2,D2 antag
CC(CCc1ccccc1)NC(=O)C(C)OC(=O)c1ccco1 (stereo not drawn),0,0,0,0,0
O=C(NC1CC2CCCC(C1)N2Cc1ccccc1)c1cccc(F)c1 (stereo not drawn),0,0,0,0,84
CCN1CCN(c2csc3ccc(C)cc3c2=O)CC1,-,-,0,0,-
O=C(CSc1ccccn1)Nc1cccc2ccccc12,0,0,34,0,0
N#Cc1ccc(C(=O)N2CCCCC2c2cc(C(=O)NCc3ccccc3)no2)cc1 (stereo not drawn),0,0,-,-,-
Cc1ccsc1C(=O)NNC(=O)c1csc(N2CCOCC2)n1,0,0,0,0,32
OC[C@@H]1CN(Cc2ccc(Cl)cc2)C[C@H](n2cnc3c(Nc4ccccc4)ncnc32)O1,0,0,-,-,-
N/C(=N\OC(=O)c1ccc(Cl)c([N+](=O)[O-])c1)c1ccccc1,94,0,0,0,0
CC(C)(C)N(NC(=O)c1ccccc1)C(=O)c1ccc(C(=O)N(NC(=O)c2ccccc2)C(C)(C)C)cc1,0,0,0,0,33
COc1ccccc1CN1CCc2c([nH]c3ccccc23)C1,0,0,0,0,52.6
CCc1ccc(-n2nc3ccc(NC(=O)c4cc5ccccc5o4)cc3n2)cc1,-,-,0,0,-
COCC(=O)NC1CC2CCCC(C1)N2Cc1ccccc1 (stereo not drawn),0,0,0,0,42.2
CCOc1ccc(NC(=O)[C@@H](NC(=O)c2ccco2)C(C)C)cc1,0,0,0,0,39.0
O=C(NC1CCN(C(=O)Nc2cccc(Cl)c2)CC1)C1CCCCC1,0,0,0,0,0
COc1cc2cc(C(c3nnnn3C3CCCC3)N3CCc4ccccc43)c(=O)[nH]c2cc1OC (stereo not drawn),0,0,0,0,0
Cc1cccc(N(CC(=O)Nc2cccc(Cl)c2C)S(C)(=O)=O)c1C,-,-,0,0,-
CC(C)=N/N=c1\scc(C)n1Cc1ccco1,0,0,0,0,40
CCOc1ccc(S(=O)(=O)NCCc2sc3nc(-c4ccc(F)cc4)nn3c2C)cc1,-,-,0,0,-
CCOC(=O)N1CCc2c(sc3c2c(=O)n(-c2ccc(CC)cc2)c(=O)n3CC(=O)c2ccc(F)cc2)C1,-,-,0,0,-
CCn1nc(NC(=O)c2ccncc2)c2cc3cc(C)ccc3nc21,0,0,34.5,0,0
O=C(NCCc1ccc(Cl)cc1)c1ccc(CS(=O)Cc2cccc(Cl)c2)o1 (stereo not drawn),-,-,0,0,-
OC(C#CCCN1CCCCC1)(c1ccccc1)c1ccccc1,0,0,0,0,33
Cc1nc2c(C(=O)NCCC(C)C)c[nH]n2c(=O)c1Cc1ccccc1F,0,0,0,0,37.1
Cc1c2cnn(CC(=O)Nc3cccc(C(F)(F)F)c3)c(=O)c2c(C)n1Cc1ccccc1Cl,-,-,0,-,-
CC(C)Cc1ccc(C(C)C(=O)Nc2cccnc2)cc1 (stereo not drawn),0,0,0,0,0
CN1c2ccccc2C(C)(C)[C@]12C=Cc1cc(O)ccc1O2,0,0,0,0,0
Cc1cc(C)c(Nc2nn3c(=O)c4cc5c(cc4nc3s2)OCO5)c(C)c1,-,-,0,0,-
Cc1ccc(N2CC(C(=O)N3CCC(C(=O)Nc4cccc(Br)c4)CC3)CC2=O)cc1 (stereo not drawn),0,0,0,0,39
COc1ccc(C(=O)NNC(=S)NC(=O)C(C)(C)C)cc1,0,0,0,92.4,61.9
CCS(=O)(=O)N1CCN(c2ccccc2F)CC1,0,0,0,0,0
